Experimental findings from PubChem BioAssay are described below.

“And” between values parts separate entries of the source, which are not always exact repeats. Equal values may be shown once. Results filed as inconclusive are left out. The source made the active and inactive calls.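 Rule for the calls, unless noted: active = normalized viability below 100% at a tested concentration; inactive = the rest.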

Test [1] is described as follows: viability loss in pontine glioma line – cell-based, SU-DIPG-IV, MIPE4.0, CellTiter-Glo, qHTS, dose response (AID 1347063; cut-off not given, nearly all actives have AC50 up to about 30 µM;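 note: compound exposure lasted 48 hours before the viability readout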). Particulars: CellTiter-Glo ATP luminescence. In general terms: In ATP-based viability assays light output follows the ATP content of the culture.
The nature of test [2]: viability loss in pontine glioma line – cell-based, SU-DIPG-XXV, MIPE5.0, CellTiter-Glo, qHTS, dose response (AID 1347065; cut-off not given, nearly all actives have AC50 up to about 26 µM;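 note: cells exposed to compound for 48 hours before ATP readout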). To be noted: CellTiter-Glo ATP luminescence.
A short description of test [3]: JHH-DIPG-1 glioma cell viability, MIPE5.0 library, CellTiter-Glo luminescence, qHTS (AID 1347067; cut-off not given, nearly all actives have AC50 up to about 26 µM;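 note: cells exposed to compound for 48 hours before readout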). To be noted: JHH-DIPG-1 glioma viability, CellTiter-Glo ATP luminescence.
Test [4] is described as follows: growth inhibition of DIPG cells – cell-based, MIPE5.0 library, qHTS (AID 1347068; cut-off not given, nearly all actives have IC50 up to about 30 µM;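 for IC50: cells exposed to compound for 48 hours before viability readout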). Particulars: SU-DIPG-XXV viability.
The nature of test [5]: viability loss in pontine glioma line – cell-based, JHH-DIPG-1, MIPE4.0, CellTiter-Glo, qHTS, dose response (AID 1347062; cut-off not given, nearly all actives have AC50 up to about 27 µM). Particulars: JHH-DIPG-1 viability, CellTiter-Glo ATP luminescence.
Test [6] in a line: viability loss with induced miR-34 in A549 – imaging, A549 dox-inducible miR-34, nuclei and caspase counts, primary screen (AID 1347080;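 active = compounds whose cell count with miR-34 switched on is under 0.7 times the count with it off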). Particulars: A549 miR-34 inducible, Hoechst nuclei count, 48 h.
A short description of test [7]: blockers of cellular phospholipid synthesis – cell-based, LOPAC library, screen 4, primary screen (AID 1347384; call rule not given here). Particulars: animal cells, phospholipid biosynthesis inhibition screen; at 10 µM.
The nature of test [8]: MELAS cybrid and Rieske KO viability enhancers – cell-based, MELAS cybrids, Rieske KO mouse fibroblasts, CellTiter-Glo, primary screen (AID 1508586;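 active = mean z-score across replicates of 1.96 or higher in either the MELAS or the Rieske mutant cell line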;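 note: z relative to plate mean and SD of compound and empty wells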). To be noted: low glucose.
Test [9] in a line: galactose survival enhancers in mitochondrial complex I cybrids – cell-based, galactose medium, ATP luminescence, primary screen (AID 1645843;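 active = z-score of at least 1.8 in each of two replicates, scored against plate mean and spread of sample wells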;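 note: positive z means more ATP and so rescue of galactose-driven cybrid death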). Particulars: complex I mutant cybrid cells, 72 h, stronger effect = higher value.
Test [10] in a line: viability loss in pontine glioma line – cell-based, SU-DIPG-XIII, MIPE5.0, CellTiter-Glo, qHTS, dose response (AID 1347064; cut-off not given, nearly all actives have AC50 up to about 23 µM;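 for AC50: cells exposed to compound for 48 hours before the viability read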). To be noted: CellTiter-Glo ATP luminescence.
A short description of test [11]: growth inhibition of DIPG cells – cell-based, MIPE4.0 library, CellTiter-Glo luminescence, qHTS (AID 1347066; cut-off not given, nearly all actives have AC50 up to about 30 µM;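 note: cells exposed to compound for 48 hours before readout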). Particulars: SU-DIPG-VI viability, CellTiter-Glo ATP luminescence.
Test [12] in a line: compounds altering HSF1 focus formation in cells – imaging, Selleck Cancer Library (AID 1347162; in the data active = plate-normalised HSF1 focus index below about 0.46). Particulars: human cells, HSF1 nuclear foci imaging, at 10 µM; SSMD: measured here: HSF1 foci SSMD mean; cell count: measured here: cell number; plate-normalised HSF1 focus index: stronger effect = lower value.
The nature of test [13]: drug combination growth inhibition, ovarian cancer – cell-based, oncology-focused library, rucaparib conditional, profiling panel (AID 1508598). To be noted: patient-derived ovarian cancer cells, CellTiter-Glo viability, 144 h, stronger effect = lower value.
Setting [14] is: stronger effect = lower value, cell number ratio, induced over uninduced.
[15] abbreviates: measured here: relative caspase fold change +Dox/-Dox.
Where [16] appears, read: measured here: total cells with miR-34 induction, stronger effect = lower value.
[17] abbreviates: measured here: total cells without miR-34 induction.
The mark [18] stands for this setting: MELAS cybrid survival, CellTiter-Glo 48 h, stronger effect = higher value.
The mark [19] stands for this setting: Rieske KO mouse fibroblast survival, CellTiter-Glo 72 h.

For `CO[C@H]1C[C@@H]2CC[C@@H](C)[C@@](O)(O2)C(=O)C(=O)N2CCCC[C@H]2C(=O)O[C@H]([C@H](C)C[C@@H]2CC[C@@H](OCCO)[C@H](OC)C2)CC(=O)[C@H](C)/C=C(/C)[C@@H](O)[C@@H](OC)C(=O)[C@H](C)C[C@H](C)/C=C\C=CC=C1C`, the AC50 – broadly, the midpoint of the concentration-response curve, whichever way the signal moves – is 8.33 µM (active) in test [1], 23.5 µM (active) in test [2] and 29.5 µM (active) in [3]. For the same compound, the concentration for half-maximal inhibition (IC50) (as a rule, the concentration needed to halve the response being measured) in test [4] is 23.5 µM (active).

For `Cc1cc(Cl)ccc1OCCCC(=O)NO`, the outcome in test [5], in [4] and in test [7] was inactive. The fold change in [6] (setting [14]) is 0.893 (inactive) and 0.9 (inactive); in test [6] (setting [15]), 2.21 and 0.917. The cell count in test [6] (setting [16]) is 6940 and 6970; in test [6] (setting [17]), 7770 and 7740. Besides, the z-score in test [8] (setting [18]) was -0.389 (inactive); in [8] (setting [19]) it was 0.796; in test [9], 0.555 (inactive).

As for `Cc1c(C)n(Cc2ccc(-c3ccccc3C(=O)O)cc2)c2ccc(C(=O)N[C@@H](C)c3ccc([N+](=O)[O-])cc3)cc12`, in [1], the half-maximal activity concentration (AC50) was 0.0372 µM (active).

With `NS(=O)(=O)c1ccc(Nc2nc(OCC3CCCCC3)c3[nH]cnc3n2)cc1`, the compound was called inactive in [5] and in test [4].

Take `CC(C)NC(=O)COc1cccc(-c2nc(Nc3ccc4[nH]ncc4c3)c3ccccc3n2)c1`: the results for the AC50 in [10] and in test [2] were 5.9 µM (active) and 5.25 µM (active), respectively.

In the case of `COc1ccc(CCC(=O)Nc2nc3ccc(Cl)cc3s2)cc1OC`, the call in test [5], in [3] and in test [4] was inactive. In addition, the results for the fold change in [6] (setting [14]) and in test [6] (setting [15]) were 0.879 (inactive) and 0.345, respectively. Also, the cell count worked out at 7570 in test [6] (setting [16]) and 8610 in test [6] (setting [17]). In addition, the z-score is 1.34 (inactive) in test [8] (setting [18]) and -0.214 in [8] (setting [19]).

`CCNC(=O)Nc1ccc(Oc2ncnc(N)c2/C=N/OC)cc1Cl`: the compound was classed as inactive in test [5], in test [11] and in [4].

On to `CN(C)CC[C@H](CSc1ccccc1)Nc1ccc(S(=O)(=O)NC(=O)c2ccc(N3CCN(Cc4ccccc4-c4ccc(Cl)cc4)CC3)cc2)cc1[N+](=O)[O-]`, for which the AC50 in test [1] is 7.43 µM (active); in test [2], 0.934 µM (active); in test [11], 2.35 µM (active); in [3] it was 16.6 µM (active). In addition, the IC50 in test [4] is 13.2 µM (active). The SSMD in [12] was -3.9. The same compound had a cell count in test [12] of 6950. Moreover, the plate-normalised HSF1 focus index in test [12] is 0.864 (inactive). In addition, the viability (usually a read-out of living cells in per cent, often relative to untreated cells) in test [13] (at 0.000305 µM, OCI-C5x cells, with rucaparib 10 µM, 100% = cells with rucaparib alone) is 121% (inactive); in [13] (at 0.000305 µM, OCI-C5x cells, without rucaparib), 119% (inactive); in test [13] (at 0.000305 µM, OCI-P5x cells, with rucaparib 20 µM, 100% = cells with rucaparib alone), 148% (inactive); in test [13] (at 0.000305 µM, OCI-P5x cells, without rucaparib) it was 108% (inactive); in test [13] (at 0.00122 µM, OCI-C5x cells, with rucaparib 10 µM, 100% = cells with rucaparib alone), 119% (inactive); in test [13] (at 0.00122 µM, OCI-C5x cells, without rucaparib), 124% (inactive). Further, the viability in test [13] (at 0.00122 µM, OCI-P5x cells, with rucaparib 20 µM, 100% = cells with rucaparib alone) is 135% (inactive); in [13] (at 0.00122 µM, OCI-P5x cells, without rucaparib), 102% (inactive); in [13] (at 0.00488 µM, OCI-C5x cells, with rucaparib 10 µM, 100% = cells with rucaparib alone), 109% (inactive); in [13] (at 0.00488 µM, OCI-C5x cells, without rucaparib), 114% (inactive); in [13] (at 0.00488 µM, OCI-P5x cells, with rucaparib 20 µM, 100% = cells with rucaparib alone) it was 141% (inactive); in test [13] (at 0.00488 µM, OCI-P5x cells, without rucaparib), 108% (inactive). For the same compound, the viability is 85.3% (active) in [13] (at 0.0195 µM, OCI-C5x cells, with rucaparib 10 µM, 100% = cells with rucaparib alone); 114% (inactive) in [13] (at 0.0195 µM, OCI-C5x cells, without rucaparib); 140% (inactive) in test [13] (at 0.0195 µM, OCI-P5x cells, with rucaparib 20 µM, 100% = cells with rucaparib alone); 101% (inactive) in test [13] (at 0.0195 µM, OCI-P5x cells, without rucaparib); 79.6% (active) in test [13] (at 0.0781 µM, OCI-C5x cells, with rucaparib 10 µM, 100% = cells with rucaparib alone); 103% (inactive) in test [13] (at 0.0781 µM, OCI-C5x cells, without rucaparib). For the same compound, the viability is 135% (inactive) in test [13] (at 0.0781 µM, OCI-P5x cells, with rucaparib 20 µM, 100% = cells with rucaparib alone); 99.6% (active) in [13] (at 0.0781 µM, OCI-P5x cells, without rucaparib); 69% (active) in test [13] (at 0.313 µM, OCI-C5x cells, with rucaparib 10 µM, 100% = cells with rucaparib alone); 46.2% (active) in [13] (at 0.313 µM, OCI-C5x cells, without rucaparib); 121% (inactive) in test [13] (at 0.313 µM, OCI-P5x cells, with rucaparib 20 µM, 100% = cells with rucaparib alone); 96.5% (active) in test [13] (at 0.313 µM, OCI-P5x cells, without rucaparib). For the same compound, the viability in [13] (at 1.25 µM, OCI-C5x cells, with rucaparib 10 µM, 100% = cells with rucaparib alone) was 62.2% (active); in [13] (at 1.25 µM, OCI-C5x cells, without rucaparib), 91.3% (active); in test [13] (at 1.25 µM, OCI-P5x cells, with rucaparib 20 µM, 100% = cells with rucaparib alone), 130% (inactive); in test [13] (at 1.25 µM, OCI-P5x cells, without rucaparib), 91.4% (active); in [13] (at 5 µM, OCI-C5x cells, with rucaparib 10 µM, 100% = cells with rucaparib alone), 7.96% (active); in [13] (at 5 µM, OCI-C5x cells, without rucaparib) it was 22.6% (active). The viability in [13] (at 5 µM, OCI-P5x cells, with rucaparib 20 µM, 100% = cells with rucaparib alone) was 9.56% (active); in [13] (at 5 µM, OCI-P5x cells, without rucaparib), 75.3% (active).

`COC[C@H](c1ccc(C(F)(F)F)cc1)N1CCN(C2(C)CCN(C(=O)c3c(C)ncnc3C)CC2)C[C@H]1C`: the half-maximal activity concentration (AC50) in test [1] was 11.8 µM (active). Moreover, the result in test [11] was inactive.

Regarding `CN(C)C(=O)[C@H](O)[C@H](Cc1ccccc1)NC(=O)c1cc2cc(Cl)ccc2[nH]1`, in [1], the half-maximal activity concentration (AC50) was 4.18 µM (active). Also, the outcome in test [10], in [2], in test [3], in [4] and in test [7] was inactive. Further, the results for the fold change in test [6] (setting [14]) and in test [6] (setting [15]) were 0.925 (inactive) and 1.42, respectively. For the same compound, the results for the cell count in test [6] (setting [16]) and in test [6] (setting [17]) were 8280 and 8950, respectively. For the same compound, in test [9], the z-score is 3.02 (active).

For `CCc1ccc(N(CC(C)C)S(=O)(=O)c2ccc(OCC3CCOCC3)c(CO)c2)cc1`, the compound was classed as inactive in test [10]. The concentration at half-maximal activity (AC50) in test [2] was 20.9 µM (active).

Turning to `COc1c(Cl)cc2c([nH]c3cnccc32)c1NC(=O)c1cccnc1C`, the AC50 in test [1] was 2.96 µM (active).

As to `CN(C)C(=O)c1cc2cnc(Nc3ccc(N4CCNCC4)cn3)nc2n1C1CCCC1`, the call in [10], in test [2], in test [3] and in test [4] was inactive. Moreover, the fold change in [6] (setting [14]) is 1 (inactive); in [6] (setting [15]), 0.436. For the same compound, the cell count in test [6] (setting [16]) came out at 5240; in [6] (setting [17]), 5220. The z-score in [8] (setting [18]) is -0.462 (inactive); in test [8] (setting [19]), -0.582.

Take `Cc1c(C(=O)Nc2ccc(Oc3ccnc4[nH]cc(-c5ccccc5)c34)c(F)c2)c(=O)n(-c2ccc(F)cc2)n1C`: the results for the half-maximal activity concentration (AC50) in [10], in [2] and in test [3] were 16.6 µM (active), 5.25 µM (active) and 16.6 µM (active), respectively.
